In the library only some 8.3% were active in any assay of this set; here they are far more common.
BCR signal inh: inhibitors of chronic active B-cell receptor signaling. ABC-DLBCL IkBa-CBG/CBR reporter, luminescence ratio, 4 h. Potency, µM (highest dose often 46.1 µM), for the others: top-dose activity change, negative = inhibition, most hits filed as inhibitors. 0.05% of 340,000 active. AID 493014; active = well fitted inhibition curve with a large enough effect in the signal ratio, with a control signal flat, not every such curve was filed as active; inconclusive = small, poorly fitted or top-dose-only effect, or effect the other way, or a change in a side signal; the % refers to the signal ratio;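 also: potency is read from the fitted curve at half-maximal effect; plate controls were basal doxycycline-induced cells for no effect and cells given 10 µM MG132 for full effect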
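TMD8 ABC-DLBCL cells carrying doxycycline-inducible green luciferase fused to IkappaBalpha plus unfused red luciferase were exposed to compounds (up to 46 uM) for 4 hrs at 37C. Activity came from the overlap-corrected green/red luminescence ratio.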
SW480 rereplic: DNA re-replication induction in SW480 cells | SW480 DNA re-replication, Hoechst DNA content imaging, 48 h | Potency, µM (doses to about 46.1 µM), inactives show at the highest dose re-replication activation, hits mostly activators | 1.8% of 340,000 active; also: potency is read from the fitted curve at half-maximal effect; % of control where 0% means no effect; nearly all actives have a fitted effect of over 55% in size
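SW480 cells exposed to compounds for 48 hr at 37 C, 5% CO2, then Hoechst-stained 40 min. Nuclear DNA content imaged by fluorescence scanning (405 nm excitation, 500-530 nm emission); re-replication scored as increased high-intensity nuclei.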
Giardia killer: kills Giardia lamblia. activity change, % at 7.66 µM, hits read low. AID 540267. Giardia lamblia trophozoite viability. 0.15% of 340,000 active; in the data active = activity change below about -80%; inconclusive = between about -30% and that limit;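 also: parasites exposed to compound for two days anaerobically before the ATP read; % is scaled to controls: 0 for no effect and ±100 for the full control effect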
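Viability, read as ATP luminescence: trophozoites at 100 cells/well, compound added, 48 hrs anaerobic at 37 deg C, then 15-30 min room-temperature development before reading.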
MCF10A rerep: induces DNA re-replication in MCF 10a normal breast cells; 2.9% of 350,000 active; MCF 10A DNA re-replication, Hoechst nuclear intensity, 48 h; Potency, µM (series often up to 46.1 µM), for inactives: top-dose activity, positive = re-replication, actives largely listed as activators; also: potency is read from the fitted curve at half-maximal effect; % of control where 0% means no effect; nearly all actives have a fitted effect of over 50% in size
VP16 counter: inhibits Gal4-VP16 luciferase reporter, ROR gamma counter-screen. Drosophila S2 Gal4-VP16 UAS-luciferase, luminescence, 20 h. Potency, µM (highest dose often 53.6 µM), inactives show top-dose activity, negative = inhibition, hits mostly inhibitors. 3.5% of 310,000 active. AID 2546;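 also: Gal4-VP16 expression switched on by copper sulfate through the metallothionein promoter; potency is read from the fitted curve at half-maximal effect; % is scaled to controls: 0 for no effect and ±100 for the full control effect; nearly all actives have a fitted effect of over 50% in size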
RORgamma inh: blocks mouse ROR gamma transcriptional activity; P51450; Potency, µM (doses to about 53.6 µM), for inactives: top-dose activity change, negative = inhibition, usual class: inhibitors; Drosophila S2 Gal4-RORgamma UAS-luciferase reporter, 20 h; 5.4% of 310,000 active; also: potency is read from the fitted curve at half-maximal effect; % is scaled to controls: 0 for no effect and ±100 for the full control effect; nearly all actives have a fitted effect of over 60% in size
Target sequence (P51450 whole entry, looked up, the tested form may be a part): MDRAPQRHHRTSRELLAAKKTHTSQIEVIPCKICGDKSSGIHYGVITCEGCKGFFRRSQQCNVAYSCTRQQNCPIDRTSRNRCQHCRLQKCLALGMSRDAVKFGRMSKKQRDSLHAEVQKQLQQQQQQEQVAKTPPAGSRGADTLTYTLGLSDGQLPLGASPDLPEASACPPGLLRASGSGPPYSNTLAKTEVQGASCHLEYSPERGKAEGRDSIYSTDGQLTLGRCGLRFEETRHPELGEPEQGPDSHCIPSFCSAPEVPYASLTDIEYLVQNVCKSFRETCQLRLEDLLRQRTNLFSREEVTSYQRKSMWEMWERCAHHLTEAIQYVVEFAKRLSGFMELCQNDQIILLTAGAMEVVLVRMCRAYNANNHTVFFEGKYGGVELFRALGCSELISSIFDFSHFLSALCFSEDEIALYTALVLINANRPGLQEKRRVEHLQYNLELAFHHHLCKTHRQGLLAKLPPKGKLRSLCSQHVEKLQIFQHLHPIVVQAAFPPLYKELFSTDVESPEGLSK
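Read-out: Photinus luciferase luminescence; inhibitors lower reporter signal. Insect Schneider cells with Gal4-ROR gamma fusion under metallothionein promoter, UAS reporter; 700 uM final copper sulfate induction, 20 hr, ambient temperature.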
Numbers without * were called inactive; ? = inconclusive; / = not tested or not shown. Unless noted, calls follow the shape of the dose curve; as a rule, active = well fitted curve in the direction sought with a large enough effect; inconclusive = small, poorly fitted or top-dose-only effect, or another doubt; inactive = no such curve, though single readings can be large; an effect the other way counts as inactive or inconclusive.

SMILES | BCR signal inh | SW480 rereplic | Giardia killer | MCF10A rerep | VP16 counter | RORgamma inh
O=c1c(Cc2c(F)cccc2Cl)c(O)ccn1Cc1ccc(F)cc1 | 5% | 3% | -3 | 20% | -7% | 36%
O=C(Cc1cccc(NC(=O)C2CCN(C(=O)c3ccccc3)CC2)c1)Nc1cccc(C(=O)N2CCCC2)c1 | -3% | -4% | 14 | ? | / | /
CC1CCCC(NC(=S)NC(=O)c2ccccc2Br)C1C (stereo not drawn) | ? | ? | 2 | ? | 5µM* | 2.5µM*
CC(NC(=O)CSC1=NCCS1)c1ccccc1 (stereo not drawn) | -1% | -7% | -5 | 3% | -4% | 5µM*
COc1cccc(NC(=S)NN2C(C)CCCC2C)c1 (stereo not drawn) | -5% | -8% | -1 | -1% | 5.6µM* | 2.2µM*
Cc1cc(NCC2CCCCC2)nc2ccccc12 | ? | 14% | -2 | 26µM* | 7% | ?
COc1ccc(-n2c(-c3ccc(Cl)cc3)c[n+]3c2CCCCC3)cc1 | 1% | -29% | 13 | -6% | -11% | 31%
CCSc1nc(-c2ccccc2)cc(=O)[nH]1 | -4% | -5% | 5 | -5% | / | /
Cc1cc(O)c(C)c(O)c1/C=N/NC(=O)c1cccnc1 | -7% | ? | -15 | -5% | 7.9µM* | 7.9µM*
CC1=C(C(=O)OCC(C)C)C(c2cccs2)NC(=S)N1 (stereo not drawn) | 3% | 1% | 7 | 8% | 2.5µM* | 11µM*
CC12CC3(C)CC(C)(C1)CC(C(=O)NC1=NCCS1)(C2)C3 | / | 13% | 19 | 18% | / | /
CC1=C(/C=C/C(C)=C\C=C\C(C)=C\C=C\C=C(C)\C=C\C=C(C)\C=C\C2=C(C)C[C@@H](O)CC2(C)C)C(C)(C)C[C@H](O)C1 | / | 12% | / | ? | -12% | ?
COc1ccccc1C(=O)NCCC(=O)Nc1ccc(S(=O)(=O)N2CC(C)CC(C)C2)cc1 (stereo not drawn) | -14% | -4% | -27 | 12% | / | /
Cc1cc(C)nc(Sc2ccc([N+](=O)[O-])cc2[N+](=O)[O-])n1 | ? | / | 12 | ? | ? | 8.9µM*
CC(NC(=O)CN1CCN(CC(=O)Nc2ccccc2Cl)CC1)c1ccc(Br)cc1 (stereo not drawn) | -1% | -3% | -13 | -2% | / | /
Cc1ccc(C)c(NC(=S)NNC(=O)c2csc3c2CCCC3)c1 | ? | 3% | -5 | ? | -26% | ?
Cc1ccc(CCC(=O)Nc2ccc(Br)cc2)o1 | 0% | 15µM* | -30 | ? | 18% | 89%
Cc1ccc(N2CC(NC(=O)c3ccc(Br)o3)CC2=O)cc1C (stereo not drawn) | 0% | / | / | / | / | /
O=C(N1CCN(c2ccccn2)CC1)N1c2ccccc2Sc2ccccc21 | ? | 0.65µM* | -5 | ? | -24% | 10%
Cc1ccccc1NC(=S)NC(=O)c1cncc(Br)c1 | -1% | 1% | 2 | 9% | ? | ?
CCN(CC)CCNC(=O)C(=O)Nc1ccc2c(c1)N(S(=O)(=O)c1cccs1)CCC2 | 7% | 5.2µM* | 23 | ? | / | /
O=C(CCC1CCCN(C(=O)c2ccco2)C1)NCc1ccccc1F (stereo not drawn) | -6% | 4% | 2 | 4% | 20% | 26%
CCc1cccc2c(C(=O)COC(=O)c3c(C)noc3C)c[nH]c12 | ? | ? | -8 | 23µM* | -9% | 4%
CCN(CC)c1ccc(C(=O)NNC(=O)CCNC(=O)c2ccccc2)cc1 | -1% | -4% | 3 | -7% | / | /
CCCn1c(NC(=S)Nc2ccccc2)nc2ccccc21 | ? | / | 13 | ? | 1.1µM* | 1µM*
CSc1ccc(/C=C/C(=O)OCC(=O)N2CCc3ccccc32)cc1 | -1% | -9% | -9 | -7% | / | /

Screens from PubChem BioAssay.
